# PubChem BioAssay (Tox21)
# Values joined by “and” are separate entries in the source; they are usually repeats but may differ in a detail not shown here. Identical values can stand only once. Inconclusive results are not listed. Unmarked numbers belong to inactive results. Active and inactive are the calls of the source. Calls follow the shape of the dose curve; as a rule, active = well fitted cell-killing curve with a large enough effect in the repeat runs; inconclusive = weak or mixed curves; inactive = no such curve, though single readings can be large or run the other way.
# Assay: qHTS assay to identify small molecule antagonists of the peroxisome proliferator-activated receptor delta (PPARd) signaling pathway - cell viability counter screen (AID 743213); also: nearly all actives have a fitted effect of over 50% in size
# Conditions: PPARd-bla HEK293H viability, CellTiter-Glo luminescence, 17 h; series mostly up to 62 µM; viability change, negative = cytotoxic: at the top concentration
# From the text: U.S. Tox21 Program National Center for Advancing Translational Sciences [NCATS] NIH Chemical Genomics Center [NCGC] U.S. Environmental Protection Agency [EPA] National Institutes of Environmental Health Sciences [NIEHS] National Toxicology Program [NTP] U.S. Food and Drug Administration [FDA] Tox21 Assay Overview: The peroxisome proliferator-activated receptors (PPARs) are lipid-activated transcription factors of the nuclear receptor superfamily with three distinct subtypes namely PPAR alpha, PPAR delta (PPARd) and PPAR gamma. All these subtypes heterodimerizes with Retinoid X receptor (RXR) and have different physiological functions. […] To identify the compounds that inhibit PPAR-delta signaling, GeneBLAzer PPAR delta UAS-bla HEK293H cell line (Invitrogen, Carlsbad, CA, USA) containing a beta-lactamase reporter gene under the control of an Upstream Activator Sequence (UAS) was used to screen the Tox21 compound library. The cytotoxicity of the Tox21 compound library against the PPARd-bla cell line was tested in parallel by measuring the cell viability using CellTiter-Glo assay (Promega, Madison, WI) in the same wells.
# Tox21 Assay Protocol Summary: PPARd-bla cells were dispensed at 3000 cells/5uL/well in 1536-well black wall/clear bottom plates using a Multidrop Combi (Thermo Fisher Scientific, Waltham, MA) dispenser. After the assay plates were incubated at 37 C and 5% CO2 for 5 h, 23 nL of compounds dissolved in DMSO, positive controls or DMSO only was transferred to the assay plate by a Pintool station (Kalypsys, San Diego, CA), followed by addition of 1ul L165041 (300 nM, final concentration in the wells). The assay plates were incubated at 37 C for 17 h, and then 1 uL of LiveBLAzerTM B/G FRET substrate was added using a Bioraptr Flying Reagent Dispenser (FRD) workstation (Beckman Coulter, Indianapolis, IN, USA). The assay plates were incubated at room temperature for 2 h and fluorescence intensity was measured by an Envision plate reader (PerkinElmer, Shelton, CT). For cell viability readout that measures cytotoxicity, 3 ul/well of CellTiter-Glo reagent was added into the assay plates using a Bioraptr FRD. After 30 min incubation at room temperature, the luminescence intensity in the plates was measured using a ViewLux plate reader (PerkinElmer).
# % is scaled to controls: 0 for no effect and ±100 for the full control effect; potency is read from the fitted curve at half-maximal effect.
SMILES,"viability change, negative = cytotoxic",Potency
Oc1ccc(-c2ccc(O)cc2)cc1,-10.9% [at 80.4 µM],
CC(C)(C)c1cc(/C=C2\SC(=N)NC2=O)cc(C(C)(C)C)c1O,,54.9 µM (active)
C/C=C/C(=O)Oc1c(CCCCCC(C)C)cc([N+](=O)[O-])cc1[N+](=O)[O-],,24.5 µM (active)
Nc1ncnc2c1ncn2[C@@H]1O[C@H](COP(=O)(O)O)[C@@H](O)[C@H]1O,,11.9 µM (active)
Nc1ccc2cc3ccc(N)cc3nc2c1,-0.23%,
CCCCCCCC/C=C\CCCCCCCC(=O)N(C)CC(=O)O,,12.3 µM (active)
COc1cc(C=C2CCC/C(=C\c3ccc(O)c(OC)c3)C2=O)ccc1O,,33.5 µM (active)
CCCCCCCC/C=C\CCCCCCCC(=O)OCCOC(=O)CCCCCCC/C=C\CCCCCCCC,13.4% [at 80.4 µM],
Cc1ccc(-n2[nH]c(C)c(N=Nc3cccc(-c4cccc(C(=O)O)c4)c3O)c2=O)cc1C,-8.37%,
CN1[C@@H]2CC[C@@H]1CC(OC(=O)C(CO)c1ccccc1)C2 (stereo not given in full),-1.21%,
CC(C)N=C(N)/N=C(\N)Nc1ccc(Cl)cc1,,11.9 µM (active)
Oc1ccc(-c2ccccc2)c(Cl)c1,-18.7%,
Oc1c(Br)cc(Br)c2cccnc12,,3.35 µM (active)
CCN1CCN(c2cc(-c3ccc(F)cc3)c3c(n2)CCCCCC3)CC1,-26.7% [at 28.9 µM],
CCOC(=O)N1CCC(=C2c3ccc(Cl)cc3CCc3cccnc32)CC1,,43.6 µM (active)
CCCN(CCc1cccs1)[C@H]1CCc2c(O)cccc2C1,-2.93%,
CNC(=O)c1cc(Oc2ccc(NC(=O)Nc3ccc(Cl)c(C(F)(F)F)c3)cc2)ccn1,,10.6 µM (active)
O=Nc1ccc(NO)cc1,3.67% [at 80.4 µM],
CCN(CC)c1ccc(N)cc1,,31.7 µM (active)
Cc1ccc(N)cc1O,-25.8%,

SMILES,"viability change, negative = cytotoxic",Potency
CCC1(c2cnc[nH]2)Cc2ccccc2C1,0.773%,
C=C[C@](C)(O)CC[C@@H]1[C@@]2(C)CCCC(C)(C)[C@@H]2CC[C@@]1(C)O,,34.7 µM (active)
C=C(c1ccc(C(=O)O)cc1)c1cc2c(cc1C)C(C)(C)CCC2(C)C,,21.9 µM (active) and 29.8 µM (active)
O=C(O)CCCCCCC(=O)O,3.01% [at 80.4 µM],
CCCCOC(=O)C(C)CC (stereo not given),,49 µM (active)
CC(C)(C)CC(C)(C)c1ccccc1O,,39.1 µM (active)
CCOC(=O)C1=C(C)NC(C)=C(C(=O)OCC)C1c1ccccc1/C=C/C(=O)OC(C)(C)C,,18.8 µM (active)
C(=C/c1ccccc1)/c1ccccc1,-0.156% [at 80.4 µM],
NC(=O)c1ccccc1N,-7.94% [at 80.4 µM],
C=CC(=O)OCCOCC(CC)(COCCOC(=O)C=C)COCCOC(=O)C=C,,36.1 µM (active)
CCCCCCCCCCOCC(O)CN (stereo not given),,29.8 µM (active)
Cc1cc(Nc2ccc(O)cc2)ccc1N,-15.9%,
CC(C(O)c1ccccc1)N(C)CCOC(c1ccccc1)c1ccccc1 (stereo not given),,33.5 µM (active)
CCCCCCCCCCCC(=O)N(CC)CC,-27%,
O=C1C=CC(=O)N1c1ccccc1,,15.5 µM (active)
CN(Cc1cc(Br)cc(Br)c1N)C1CCCCC1,2.11%,
CC(=O)Oc1ccc(C2(c3ccc(OC(C)=O)cc3)C(=O)Nc3ccccc32)cc1,-10.2%,
Cc1cccc(C)c1NC(=O)CN1CCN(CCCC(c2ccc(F)cc2)c2ccc(F)cc2)CC1,,21.1 µM (active)
CC(C)(c1cc(Br)c(OCCO)c(Br)c1)c1cc(Br)c(OCCO)c(Br)c1,,42.7 µM (active)
O=C1NCN(c2ccccc2)C12CCN(CCCC(c1ccc(F)cc1)c1ccc(F)cc1)CC2,,21.1 µM (active)
